Assay results: PubChem BioAssay AID1476 (National Center for Advancing Translational Sciences (NCATS), 2009)
Hit rate of the full screen: of about 200,000 compounds, about 4,500 (2.2%) were called active. Not shown: some 12% with an inconclusive outcome. The sample as a whole holds a higher share of actives than the screen did. A number with no mark means an inactive call. Calls come from the whole dose curve; as a rule, active = well fitted inhibition curve with a large enough effect; inconclusive = small, poorly fitted or top-dose-only effect, or effect the other way; inactive = flat fitted curve, though single readings scatter.

What follows are compounds tested against Cruzipain (Trypanosoma cruzi) (UniProt P25779) (assay: qHTS Assay for Promiscuous and Specific Inhibitors of Cruzain (without detergent)). Settings: purified cruzain, Z-FR-AMC fluorescence, no detergent.
Cruzipain (Trypanosoma cruzi), sequence (P25779 123-467 limits assumed): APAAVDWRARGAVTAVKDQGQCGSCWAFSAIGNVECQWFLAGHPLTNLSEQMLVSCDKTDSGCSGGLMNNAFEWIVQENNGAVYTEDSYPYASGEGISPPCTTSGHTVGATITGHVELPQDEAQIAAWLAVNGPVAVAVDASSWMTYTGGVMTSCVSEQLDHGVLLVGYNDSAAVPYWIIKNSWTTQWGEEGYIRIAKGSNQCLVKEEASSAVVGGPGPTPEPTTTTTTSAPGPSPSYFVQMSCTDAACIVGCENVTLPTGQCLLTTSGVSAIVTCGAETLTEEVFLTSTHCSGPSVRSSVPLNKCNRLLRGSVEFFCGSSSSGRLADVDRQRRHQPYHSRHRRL
Method in brief: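 Detergent-free condition (0.00005% Triton X-100) in acetate buffer pH 5.5 with DTT. 1.5 nM enzyme and compound were pre-mixed 15 min, then 2 uM Z-FR-AMC substrate added; reaction progress from fluorescence change between first and third reads (60 s).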
Note: nearly all actives have a fitted effect of over 40% in size.
Potency is the fitted concentration of half-maximal effect.
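Throughout, for max response, negative = inhibition: plate controls were enzyme without inhibitor for no effect and buffer without enzyme for full effect.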

| Structure (SMILES) | max response, negative = inhibition [%] | Potency |
| --- | --- | --- |
| O=C(NC1CC(=O)N(c2ccc(F)cc2)C1)c1cccs1 (stereo not drawn) | 8.85 | – |
| Cc1ccc(OCc2nnc(NC(=O)OCC(C)C)s2)cc1 | – | 20 µM (active) |
| Cc1ccc2c(c1)N(C(=O)CCC(=O)NCc1ccccc1F)CC(C)O2 (stereo not drawn) | 2.02 | – |
| CCOC(=O)c1c(C)n(S(=O)(=O)c2ccc(C)cc2C)c2ccc(NS(=O)(=O)c3ccc(C)cc3C)cc12 | – | 1.58 µM (active) |
| CCCc1ccc(OCc2ccc(C(=O)N/N=C/c3cccc([N+](=O)[O-])c3)o2)c(OC)c1 | – | 6.31 µM (active) |
| Cc1cccc(COc2ccccc2/C=N/Nc2ccc([N+](=O)[O-])cc2)c1 | – | 25.1 µM (active) |
| CC(C)(C)C1CCC(=NNC(=O)c2cc(-c3ccccc3)n[nH]2)CC1 (stereo not drawn) | – | 12.6 µM (active) |
| Cc1ccc2cccc(NC(=O)c3ccc(OC(C)C)cc3)c2n1 | -1.78 | – |
| Cc1ccc(-c2csc(-c3c[nH]c4ccccc34)n2)cc1 | 1.08 | – |
| COc1cc(NC(=O)Cn2c(=O)n(Cc3ccco3)c(=O)c3oc4ccccc4c32)cc(OC)c1 | -21.5 | – |
| c1ccc2[nH]c(NCCN3CCOCC3)nc2c1 | -8.64 | – |
| Cc1ccc(-c2csc(NC(=O)Cc3cccs3)n2)cc1C | -12.6 | – |
| CC(C)=CC(=O)Nc1nnc(-c2ccc(F)cc2)s1 | – | 12.6 µM (active) |
| O=C(OCc1nc2ccccc2[nH]1)C1CCCCC1 | 6.92 | – |
| Cc1cccc(CC(=O)N2CCN=C2SCc2ccc([N+](=O)[O-])cc2)c1 | -7.03 | – |
| COc1ccc(CC(=O)N2CC(=O)Nc3ccc(Br)cc3C2c2ccc(F)cc2)cc1OC (stereo not drawn) | 18.8 | – |
| C=CCN(CC=C)S(=O)(=O)c1ccc(C(=O)Nc2nc3c(s2)CCc2ccccc2-3)cc1 | – | 10 µM (active) |
| O=C(CN1CCN(Cc2ccc(Cl)cc2)C1=O)NCc1ccc(F)cc1 | -6.99 | – |
| CN(C)c1ccnc(Oc2ccc(F)cc2)c1C#N | -8.17 | – |
| CCSc1nnc(NC(=O)c2cc(=O)c3cc(C)c(C)cc3o2)s1 | -5.87 | – |
| Cc1ccc(-c2nc3cccc(C)n3c2Nc2ccc3c(c2)OCCO3)cc1 | -0.169 | – |
| CC(Sc1oc(-c2ccco2)nc1S(=O)(=O)c1ccc(Br)cc1)c1ccccc1 (stereo not drawn) | -8.99 | – |

| Structure (SMILES) | max response, negative = inhibition [%] | Potency |
| --- | --- | --- |
| CN1CCN(C2(CNC(=O)COc3ccc(C(C)(C)C)cc3)CCCCC2)CC1 | -0.272 | – |
| CCCN1CCN(CCCNC(=O)c2cnn(-c3ccc(C)cc3)c2-n2cccc2)CC1 | 7.09 | – |
| CCCOc1ccc(C(=O)Nc2ccc3oc(-c4cccc(Cl)c4Cl)nc3c2)cc1 | 7.94 | – |
| O=C(COc1ccc2c(C(F)(F)F)cc(=O)oc2c1)Nc1ccc2c(c1)OCCO2 | – | 7.94 µM (active) |
| O=C(CCS(=O)(=O)c1cc(Br)cc2c1N(C(=O)C1CC1)CC2)Nc1ccc(Br)cc1F | -5.03 | – |
| O=C(c1ccc(Br)cc1)N(Cc1cccs1)c1ccc(F)cc1 | 11.6 | – |
| O=C(CCCN1C(=O)/C(=C\c2ccco2)SC1=S)Nc1cccc2ccccc12 | -12.6 | – |
| COc1ccc(CCNC(=O)CCCCn2c(=O)c3ccccc3n(Cc3ccccc3C)c2=O)cc1OC | -7.48 | – |
| CCc1nnc(NC(=O)CSc2nnc(Cc3ccccc3)n2-c2ccc(OC)cc2)s1 | -3.04 | – |
| O=C(CN1C(=O)/C(=C\c2ccccc2F)SC1=S)Nc1nc2ccccc2s1 | – | 7.94 µM (active) |
| Cc1cc2c(cc1C)N(C(=O)CN1C(=O)c3ccccc3C1=O)C(C)(C)c1ssc(=S)c1-2 | – | 2.51 µM (active) |
| COCCn1c(C)cc(C2=NNC(=Nc3ccc(F)cc3)SC2)c1C | -3.73 | – |
| CCOCc1nnc(NC(=O)CSc2ccc(C)cc2)s1 | 1.04 | – |
| N#Cc1ccc(-c2ccc(F)cc2)nc1Sc1ccccc1 | -27.2 | – |
| COc1ccc(CCNc2nc3c(-c4cccc(F)c4)nnn3c3ccccc23)cc1OC | 16.6 | – |
| COc1cccc2cc(-c3nc(Cl)c4c5c(sc4n3)CC(C)CC5)c(=O)oc12 (stereo not drawn) | -8.92 | – |
| Cc1nn(CC(=O)Nc2nc3ccccc3s2)c(C)c1[N+](=O)[O-] | -6.47 | – |
| COc1cc(/C=N/NC(=O)Nc2ccccc2)ccc1OCCOc1ccccc1C | – | 25.1 µM (active) |
| CCOc1ccccc1NC(=O)Cn1c(=O)n(Cc2ccco2)c(=O)c2sc3ccccc3c21 | -0.26 | – |
| Cc1ccc(-c2noc(-c3nnn(-c4cccc(C(F)(F)F)c4)c3N)n2)cc1 | 1.55 | – |
| CC1=C(C(=O)N2CCN(c3cccc(C(F)(F)F)c3)CC2)C2(CCCCC2)OC1=O | -13.5 | – |
| COCCN(CCOC)S(=O)(=O)c1ccc(C(=O)Nc2nc3c(s2)CCc2ccccc2-3)cc1 | -1.58 | – |

| Structure (SMILES) | max response, negative = inhibition [%] | Potency |
| --- | --- | --- |
| COC(=O)c1ccc(NC(=O)CSc2n[nH]c(-c3ccccc3)n2)cc1 | -7.41 | – |
| CCCNC(=O)c1ccc(Cn2c(SCC(N)=O)nc3ccccc3c2=O)cc1 | -1.8 | – |
| O=C(NCC12CC3CC(CC(C3)C1)C2)c1cc2nc(-c3ccccc3)cc(C(F)(F)F)n2n1 | -1.29 | – |
| Cc1c(Cl)cccc1-c1ccc(CNCCCSc2nnnn2C)o1 | -7.09 | – |
| Cc1ccc(C2=N/C(=C\c3ccc(OS(=O)(=O)c4ccc(C)cc4)cc3)C(=O)O2)cc1 | – | 20 µM (active) |
| Cc1cccc(N=C2NN=C(c3c[nH]c4ccccc34)CS2)c1 | – | 7.94 µM (active) |
| COc1ccc(/C=N/NC(=O)c2ccccc2)cc1OS(=O)(=O)c1ccccc1 | -2.21 | – |
| CCSc1nnc(NC(=O)Cc2ccccc2OC)s1 | 0.739 | – |
| Cc1ccc(CN(C(=O)c2ccccc2[N+](=O)[O-])c2ccccn2)cc1 | -9.11 | – |
| Cc1cc([N+](=O)[O-])ccc1NCc1cccc([N+](=O)[O-])c1 | 2.12 | – |
| COc1ccc(CC(=O)Nc2nnc3n2CCS3)cc1OC | 3.34 | – |
| O=C(c1ccc2c(c1)N(Cc1ccc(Cl)cc1)C(=O)c1ccccc1S2(=O)=O)N1CCCCC1 | 0.0442 | – |
| CCn1c(C)nc2cc(C(=O)NNS(=O)(=O)c3ccc(C)cc3C)ccc21 | 9.43 | – |
| COc1c(Cl)cc(C(=O)N(Cc2ccccc2F)C2CCS(=O)(=O)C2)cc1Cl (stereo not drawn) | 6.06 | – |
| CCc1ccccc1NC(=O)c1cc(-c2ccc3c(c2)OCO3)on1 | -1.06 | – |
| CCN(c1ccccc1)S(=O)(=O)c1ccc(C(=O)Nc2nccs2)cc1 | 0.885 | – |
| CCOC(=O)Cn1c(=O)n(C2CCCCC2)c2nc(-c3cccc(OC)c3)nc(C(N)=O)c21 | -11 | – |
| Cc1cc(C)cc(NC(=O)Cn2nc(N3CCN(c4ccccc4)CC3)ccc2=O)c1 | -3.11 | – |
| Cc1[nH]c2ccccc2c1/C=N\NC(=O)Cn1nnc(-c2ccccc2)n1 | – | 7.94 µM (active) |
| O=C(NC(=S)Nc1ccc2oc(=O)ccc2c1)c1ccc(-c2cccc(Cl)c2Cl)o1 | – | 5.01 µM (active) |
| Nc1nc(N)c2[nH]c(CNc3ccc(C(=O)O)cc3)nc2n1 | – | 3.98 µM (active) |
| CCN(CC(=O)Nc1ccc2c(c1)OCCO2)Cc1cc(=O)oc2cc(C)c(C)cc12 | -1.71 | – |

| Structure (SMILES) | max response, negative = inhibition [%] | Potency |
| --- | --- | --- |
| CC(=O)c1ccc(N2CCN(C3C(=O)c4ccccc4N3C(C)=O)CC2)cc1 (stereo not drawn) | 6.9 | – |
| COc1ccc(Cc2nnc(NC(=O)Cc3cccs3)s2)cc1 | – | 20 µM (active) |
| Clc1ccccc1-c1cc(NCCN2CCOCC2)ncn1 | -3.09 | – |
| CC(NC(=O)C(=O)NN=C1CCC(C(C)(C)C)CC1)c1ccccc1 (stereo not drawn) | 14.7 | – |
| Cc1ccc(-c2nnc(Nc3cccc(Br)c3)c3ccccc23)cc1S(=O)(=O)NCC1CCCO1 (stereo not drawn) | -20.7 | – |
| COc1ccc(C(F)(F)F)cc1NC(=O)c1sc2nc(-c3cccs3)ccc2c1N | -12.3 | – |
| COc1ccc(-c2csc(NC(=O)CCCc3cccs3)n2)cc1 | – | 10 µM (active) |
| Cc1ccc(C)c(CNC(=O)c2cc3ccccn3n2)c1 | -9.01 | – |
| COc1ccc(-n2c(=O)c3ccccc3n(Cc3ccccc3Cl)c2=O)cc1 | 6.51 | – |
| CCc1ccc(-n2nnc(-c3nc(-c4ccccc4)no3)c2C)cc1 | 11.5 | – |
| COc1ccccc1NC(=O)c1oc2ccccc2c1NC(=O)COc1ccccc1OC | -7.97 | – |
| CN(Cc1ccccc1)c1ccc(-c2nc(-c3ccccc3)no2)cc1[N+](=O)[O-] | -0.924 | – |
| C=CCn1c(C)cc(C(=O)CN2C(=O)c3ccccc3C2=O)c1C | 4.29 | – |
| O=C(O)COc1c(Cl)cc(Cl)c2cccnc12 | -2.23 | – |
| COc1cc(/C=N/O)ccc1OCc1ccc([N+](=O)[O-])cc1 | 0.78 | – |
| COc1ccc2c(c1)c(N1CCCC1=O)c(C(=O)Nc1ccccc1C(F)(F)F)n2C | -10 | – |
| CCn1c(C)c(C)c2cc(C(=O)NCCc3cc(OC)ccc3OC)ccc21 | 3.29 | – |
| Cc1cc(C)cc(NS(=O)(=O)c2cc3c(cc2C)NC(=O)CO3)c1 | 6.94 | – |
| Cc1[nH]c2ccccc2c1/C=N/NC(=O)CNC(=O)c1ccc2c(c1)OCO2 | -1.52 | – |
| CCN(CC)S(=O)(=O)c1ccc2c(c1)N(CC(=O)NCC(C)c1ccccc1)C(=O)CO2 (stereo not drawn) | 13.8 | – |
| Cc1cccc(C(=O)NCCCN2CCCC2=O)c1 | -2.37 | – |
| CCOc1cc(/C=C2/N=C(c3ccc(C(C)(C)C)cc3)OC2=O)cc(Cl)c1OS(C)(=O)=O | 1.67 | – |
